A short description of test [1]: Tanguay_ZF_120hpf_EYE_legacy: (Legacy) Oregon State University Tanguay Lab 120 Hour Post-fertilization zebrafish Assay for Eye Malformation (AID 2283636).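 Note: binary presence or absence of eye malformation scored by brightfield in 120 hpf larvae.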 Put shortly: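 Binary brightfield scoring of eye defects at 120 hpf after static exposure from 6 hpf of single pronase-dechorionated wild-type embryos (28C, 0.64% DMSO). Non-mortality endpoints omitted where embryos died; fit vs DMSO.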

A short description of test [2]: Tanguay_ZF_120hpf_JAW_legacy: (Legacy) Oregon State University Tanguay Lab 120 Hour Post-fertilization zebrafish Assay for Jaw Malformation (AID 2283638). In short, it runs like this:
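Wild-type 5D embryos, chorion removed at 4 hpf, dosed singly from 6 hpf; 28C static, sealed, foil-covered, to 120 hpf. Endpoint: jaw defect yes/no (brightfield); mortality excludes scoring.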

A short description of test [3]: Tanguay_ZF_120hpf_PE_legacy: (Legacy) Oregon State University Tanguay Lab 120 Hour Post-fertilization zebrafish Assay for Pericardial Edema (AID 2283640). In short, it runs like this:
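Zebrafish larvae are exposed from early development to 120 hpf at 28C, with 0.64% DMSO final. Each surviving larva receives a yes/no pericardial edema call by brightfield imaging, analysed relative to the DMSO baseline.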

Test [4] can be described thus: Tanguay_ZF_120hpf_BRAI_legacy: (Legacy) Oregon State University Tanguay Lab 120 Hour Post-fertilization zebrafish Assay for Brain Malformation (AID 2283641). In short, it runs like this:
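Static exposure of staged wild-type embryos until 120 hpf, kept at 28C with light excluded and final DMSO of 0.64% (vol/vol). Presence or absence of brain malformation was noted under brightfield; mortality precluded scoring.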

Test [5] is described as follows: Tanguay_ZF_120hpf_SOMI_legacy: (Legacy) Oregon State University Tanguay Lab 120 Hour Post-fertilization zebrafish Assay for Somite Malformation (AID 2283647). In short, it runs like this: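 Somitogenesis defects are recorded as binary calls in whole larvae at 120 hpf after continuous static chemical exposure starting at 6 hpf in dechorionated 5D embryos. DMSO serves as negative control and baseline.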

Test [6] is described as follows: Tanguay_ZF_120hpf_PFIN_legacy: (Legacy) Oregon State University Tanguay Lab 120 Hour Post-fertilization zebrafish Assay for Pectoral Fin Malformation (AID 2283648).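 Note: each larva judged yes or no for fin defect by brightfield with dead larvae skipped.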 Put shortly:
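Pectoral fin malformation was recorded as a binary endpoint at 120 hpf in wild-type Tropical 5D larvae, which had been dechorionated and exposed statically from 6 hpf at 28C in 0.64% DMSO. Dead embryos were excluded.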

A short description of test [7]: Tanguay_ZF_120hpf_CFIN_legacy: (Legacy) Oregon State University Tanguay Lab 120 Hour Post-fertilization zebrafish Assay for Caudal Fin Malformation (AID 2283649). In short, it runs like this: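 Single dechorionated 5D wild-type embryos are dosed at 6 hpf (final DMSO 0.64%) and held statically at 28C. Caudal fin malformation is recorded as present or absent at 120 hpf under brightfield, excluding dead embryos.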

Test [8] is described as follows: Tanguay_ZF_120hpf_PIG_legacy: (Legacy) Oregon State University Tanguay Lab 120 Hour Post-fertilization zebrafish Assay for Pigmentation Malformation (AID 2283650). Put shortly: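 Pigment malformation recorded as a binary call at 120 hpf in zebrafish (Tropical 5D) exposed singly from 6 hpf after pronase dechorionation. Static, sealed, 28C exposure, 0.64% DMSO; mortality excludes scoring; positive-direction fit against DMSO.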

Test [9] in a line: Tanguay_ZF_120hpf_CIRC_legacy: (Legacy) Oregon State University Tanguay Lab 120 Hour Post-fertilization zebrafish Assay for Circulatory Malformation (AID 2283651). Put shortly:
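Binary circulatory malformation call at 120 hpf by brightfield imaging of zebrafish larvae; chorion removed at 4 hpf, static exposure from 6 hpf in sealed dark plates at 28C, final DMSO 0.64%; non-mortality endpoints skipped if embryo died.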

Test [10] can be described thus: Tanguay_ZF_120hpf_SWIM_legacy: (Legacy) Oregon State University Tanguay Lab 120 Hour Post-fertilization zebrafish Assay for Swim Bladder Malformation (AID 2283654).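 Note: swim bladder malformation in each larva scored yes or no under brightfield.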 In short, it runs like this: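 Scoring is binary for swim bladder defects at 120 hpf, by brightfield inspection of zebrafish larvae. Embryos were exposed singly from 6 hpf after pronase dechorionation, at 28C with 0.64% DMSO; mortality excluded scoring.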

Test [11] in a line: Tanguay_ZF_120hpf_NC_legacy: (Legacy) Oregon State University Tanguay Lab 120 Hour Post-fertilization zebrafish Assay for Notochord and Tail Malformation (AID 2283656). Put shortly: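 Binary scoring of notochord distortion by brightfield microscopy; embryos dying were not scored. Wild-type Tropical 5D embryos, chorion removed, exposed singly and statically from 6 to 120 hpf, 28C, sealed, 0.64% DMSO.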

A short description of test [12]: Tanguay_ZF_120hpf_TR_legacy: (Legacy) Oregon State University Tanguay Lab 120 Hour Post-fertilization zebrafish Assay for Touch Response (AID 2283667). Put shortly: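 Binary touch-response endpoint in larvae at 120 hpf after static waterborne exposure from embryo stage (28°C, 0.64% DMSO vehicle, 5 uM trimethyltin chloride as positive control); embryos dead at 24 or 120 hpf excluded; fitted as gain versus DMSO.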

Test [13] can be described thus: Tanguay_ZF_120hpf_OTIC_legacy: (Legacy) Oregon State University Tanguay Lab 120 Hour Post-fertilization zebrafish Assay for Otic Vesicle Malformation (AID 2283639). In short, it runs like this:
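Binary scoring of otic vesicle defects at 120 hpf in zebrafish (Tropical 5D) held under static exposure at 28C, sealed and shaded, with final DMSO 0.64%. Embryos dying by 24 or 120 hpf excluded; fitted positively against DMSO.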

Test [14] in a line: Tanguay_ZF_120hpf_TRUN_legacy: (Legacy) Oregon State University Tanguay Lab 120 Hour Post-fertilization zebrafish Assay for Truncated Body (AID 2283655). In short, it runs like this: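 Single dechorionated zebrafish embryos received test chemical from 6 hpf in 0.64% DMSO, kept at 28C. At 120 hpf, brightfield inspection noted any truncated body.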
Test [15] can be described thus: Tanguay_ZF_120hpf_SNOU_legacy: (Legacy) Oregon State University Tanguay Lab 120 Hour Post-fertilization zebrafish Assay for Snout Malformation (AID 2283637). Put shortly: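 Binary snout-malformation call at 120 hpf in wild-type 5D embryos, chorion removed by pronase, under static exposure from 6 hpf at 28C (0.64% DMSO). Embryos dying by 24 or 120 hpf excluded.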

Read-out in test [16]: solute carrier (SLC10A1), SLC10A1 (gene 6554)
Description: LTEA_HepaRG_SLC10A1: Life Technologies and Expression Analysis (LTEA) Assay for solute carrier (SLC10A1) using HepaRG (AID 2283657; active = hit-call score of the fitted dose curve at least 0.9, where 1 is the maximum; inactive = score below 0.9). As to conditions: mRNA level, 48 h; actives raise or lower the signal. In short, it runs like this:
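SLC10A1 transcript measured by TaqMan qRT-PCR, housekeeping-normalised, after 48 h chemical treatment of human HepaRG cells. Eight concentrations (half-log, max 100 uM, 0.5% DMSO vehicle) in duplicate; fitted bidirectionally against DMSO baseline.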

Read-out in test [17]: matrix metalloproteinase-1 (MMP1), MMP1 (gene 4312)
Description: LTEA_HepaRG_MMP1: Life Technologies and Expression Analysis (LTEA) Assay for matrix metalloproteinase-1 (MMP1) using HepaRG (AID 2283658; active = hit-call score of the fitted dose curve at least 0.9, where 1 is the maximum; inactive = score below 0.9). Particulars: mRNA level, 48 h; actives raise or lower the signal. Put shortly: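 In this screen, human liver HepaRG cultures receive each chemical in duplicate for 48 h (top 100 uM, 0.5% DMSO). MMP1 expression is then quantified by TaqMan qRT-PCR with ACTB/GAPDH/POLR2A normalization.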

For test [18], the system named is Thyroperoxidase (TPO), gene 54314. In words: CCTE_Simmons_AUR_rTPO: CCTE's Amplex UltraRed Assay for Thyroperoxidase (TPO) Inhibition, Simmons Lab (AID 2283662).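 For AC50: potency for loss of signal meaning inhibition of peroxidase activity.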 In short, it runs like this:
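Cell-free peroxidase activity assay using rat thyroid gland microsomes with excess H2O2 (300 uM) and 25 uM Amplex UltraRed. Compounds tested from 5 nM to 87.5 uM; fluorescence measured after 30 min at 37C, analysed relative to DMSO baseline.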

The nature of test [19]: CCTE_Simmons_CellTiterGLO_HEK293T: Viability Assessment in CCTE's Assays for Thyroperoxidase (TPO) Inhibition, Simmons Lab (AID 2283665). Put shortly: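 Luciferase-coupled ATP content after 24 h exposure gives viability; 8-point series from 5 nM to 87.5 uM final in 0.5% DMSO. Human HEK293T cells, 1% FBS medium, three biological replicates, dichlone positive control.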
(In general: Cellular ATP, detected with luciferase, serves as a proxy for viable cell number.)

Each structure is given as a SMILES string. Records with an inconclusive call do not appear. The source made the active and inactive calls. Rule for the calls, unless noted: active = hit-call score of the fitted dose curve at least 0.9, where 1 is the maximum; inconclusive = response in the unintended direction; inactive = score below 0.9.

Turning to `Clc1ccc(Cl)c(Cl)c1`, the outcome in [1], in test [2], in test [3], in test [4], in test [5] and in test [6] was inactive. Besides, the result in test [7], in [8], in [9], in test [10], in test [11] and in [12] was inactive.

For the molecule `O=[N+]([O-])c1ccc(Oc2ccc(Cl)cc2Cl)cc1`, the outcome in test [1], in test [13], in test [3], in test [4], in test [5] and in [6] was inactive. Moreover, the result in test [7], in [10], in test [14] and in test [12] was inactive.

Consider `O=[N+]([O-])C(Br)(CO)CO`, for which the call in [1], in test [15], in test [13], in [4], in test [5] and in test [6] was inactive. Moreover, the result in test [7], in test [8], in test [10], in test [11], in [16] and in test [17] was inactive. Besides, the outcome in test [12] was inactive.

Consider `O=C(O)C1C2CCC(O2)C1C(=O)O` (stereo unspecified), for which the result in test [1], in test [15], in [2], in [3], in [5] and in test [6] was inactive. In addition, the molecule was called inactive in test [7], in [9], in test [10] and in test [11].

In the case of `O=C(N[C@H](c1ccccc1)[C@@H]1CN2CCC1CC2)c1c(Cl)ccc(C(F)(F)F)c1Cl`, the outcome in [15], in [13], in [3], in test [4], in test [6] and in test [8] was inactive. Besides, the AC50 (commonly the midpoint of the concentration-response curve, whichever way the signal moves) in [12] was 0.968 µM (active).

On to `Oc1ccccc1Cl`, for which the molecule was classed as inactive in [1], in test [13], in [4], in test [7], in test [8] and in [10]. Also, the molecule was called inactive in [14], in test [18] and in test [19].

`Nc1cc(Cl)cc(C(=O)O)c1Cl`: the molecule was called inactive in test [1], in test [15], in test [2], in test [5], in [6] and in [7]. Moreover, the call in test [8], in test [10], in test [14], in test [11] and in test [19] was inactive. Further, the AC50 in [18] was 24.2 µM (active).

As to `[As]#[In]`, the molecule was called inactive in test [15], in test [2], in test [13], in [4], in [5] and in [6]. Moreover, the result in test [7], in [8], in test [9], in [10], in test [14] and in [11] was inactive.

Regarding `CC(C)(C)OOC(C)(C)CCC(C)(C)OOC(C)(C)C`, the result in test [1], in test [15], in test [2], in [4], in test [6] and in test [7] was inactive. The outcome in test [8], in [10], in test [14], in test [11] and in [12] was inactive.

In the case of `CCCCCCCCn1sccc1=O`, the molecule was called inactive in test [1], in [2], in [13], in [3], in test [4] and in test [6]. In addition, the result in test [7], in [8], in test [9], in test [10], in test [14] and in [11] was inactive. The molecule was classed as inactive in test [12].

As for `CS(=O)(=O)NC(=O)c1cc(Oc2ccc(C(F)(F)F)cc2Cl)ccc1[N+](=O)[O-]`, the result in test [1], in test [15], in [2], in test [4], in test [5] and in test [6] was inactive. Also, the molecule was classed as inactive in [7], in test [8], in [9], in [10], in test [14] and in test [11].

The record behind these values is PubChem BioAssay (EPA / NIEHS).
